The results in this text go back to PubChem BioAssay (Tox21).

Test [1] in a line: qHTS assay to identify small molecule antagonists of the estrogen receptor alpha (ER-alpha) signaling pathway using the BG1 cell line in the presence of 0.1 nM 17-beta-estradiol - cell viability counter screen (AID 1259241). Note: nearly all actives have a fitted effect of over 40% in size. The method, boiled down:
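CellTiter-Fluor read (30 min, 37C) on ER-alpha/ERE-luc VM7Luc4E2 cells; 22 hr compound treatment; agonist 0.1 nM E2 final; same-well multiplex.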

The nature of test [2]: qHTS assay to identify small molecule antagonists of the androgen receptor (AR) signaling pathway using the MDA cell line in the presence of 0.5 nM R1881 - cell viability counter screen (AID 1259242). Note: nearly all actives have a fitted effect of over 45% in size. A digest of the protocol: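 Steps: plate MDA-kb2 cells, rest 5 hr at 37C without CO2; pin in compounds in DMSO; add R1881 to 0.5 nM final; incubate 16 hr; add CellTiter-Fluor, 30 min; read fluorescence.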
(In qHTS, concentration-response curves come from the screen itself.)

Test [3] has as its target Estrogen receptor (Homo sapiens) (UniProt P03372). The test can be described thus: qHTS assay to identify small molecule antagonists of the estrogen receptor alpha (ER-alpha) signaling pathway using the BG1 cell line in the presence of 0.1 nM 17-beta-estradiol (AID 1259244). Note: nearly all actives have a fitted effect of over 50% in size. A digest of the protocol: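 Antagonist mode: compounds in DMSO are pinned onto VM7Luc4E2 reporter cells, 0.1 nM final 17beta-estradiol is added, and after 22 h at 37C luciferase luminescence is measured with ONE-Glo.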

Test [4] in a line: qHTS assay to identify small molecule HDAC inhibitors (AID 1259364). For activity change, negative = inhibition: top concentration of the series differs between compounds. Note: potency is the fitted concentration of half-maximal effect.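 Note: wild-type HCT-116 cells with endogenous class I/II HDAC activity; nearly all actives have a fitted effect of over 45% in size.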 A digest of the protocol:
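Cells (HCT-116, wild type) are seeded at 1,500 per well, incubated overnight, treated with compound in DMSO for 2 hr, then developed with HDAC-Glo I/II reagent for 30 min at room temperature.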

Test [5] is described as follows: qHTS assay to identify small molecule HDAC inhibitors - cell viability counter screen (AID 1259365). Note: series mostly up to about 92 µM; nearly all actives have a fitted effect of over 50% in size. The method, boiled down: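 To flag cytotoxic hits, 1,500 wild-type HCT-116 cells per well, plated the day before, receive test compounds for 2hr at 37 C before CellTiter-Glo reagent and a luminescence read.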
The nature of test [6]: qHTS assay to identify small molecule agonists of the sonic hedgehog signaling (Shh) pathway - cell viability counter screen (AID 1259366). Note: nearly all actives have a fitted effect of over 50% in size. A digest of the protocol: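 Fluorescence from CellTiter-Fluor reports live cells in this counter screen. NIH/3T3-derived Gli1-Luc reporter cells receive test compounds for 24hr at 37C; reagent goes in at 23hr.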
A short description of test [7]: qHTS assay to identify small molecule antagonists of the sonic hedgehog signaling (Shh) pathway - cell viability counter screen (AID 1259367). Note: nearly all actives have a fitted effect of over 55% in size. A digest of the protocol: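 Tox21 library chemicals were tested on a Gli1-Luc NIH/3T3 clone (2,000 cells/well) stimulated by conditioned medium; viability was quantified as fluorescence from CellTiter-Fluor reagent added at 23 hr.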

Test [8] can be described thus: qHTS assay to identify small molecule agonists of the sonic hedgehog signaling (Shh) pathway (AID 1259368; calls by dose curve;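 note: NIH/3T3-derived 3T3Gli1-Luc cells carrying a stable Gli1-driven firefly luciferase reporter; series mostly up to about 92 µM; nearly all actives have a fitted effect of over 15% in size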). The method, boiled down: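 Cells of a mouse NIH/3T3 clone stably expressing luciferase under the Gli1 transcriptional response element are exposed to test chemicals for 24 hr at 37 C. Pathway activation is detected as a rise in luminescence.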
A short description of test [9]: qHTS assay to identify small molecule antagonists of the sonic hedgehog signaling (Shh) pathway (AID 1259369; calls by dose curve; note: nearly all actives have a fitted effect of over 45% in size). A digest of the protocol:
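Cells are plated and held 4hr at 37 C, compounds (DMSO) are pinned in, conditioned medium is added to stimulate the pathway, and after 24hr luciferase reagent is added for 30min before luminescence is read.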

In test [10] the target is Estrogen receptor beta (Homo sapiens) (UniProt Q92731). As to the kind of experiment: qHTS assay to identify small molecule agonists of the estrogen receptor beta (ER-beta) signaling pathway (AID 1259377; active = well fitted activation curve with a large enough effect in the signal ratio in the repeat runs, not every such curve was filed as active; the % refers to the signal ratio). The method, boiled down:
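Screening used GripTite ER-beta-UAS-bla cells held in 2% charcoal-stripped FBS medium. After overnight (16 hr) compound incubation at 37C, beta-lactamase activity was detected with a FRET substrate by fluorescence.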

Test [11] has the same target. As to the kind of experiment: qHTS assay to identify small molecule antagonists of the estrogen receptor beta (ER-beta) signaling pathway (AID 1259378; active = well fitted inhibition curve with a large enough effect in the signal ratio in the repeat runs, not every such curve was filed as active; the % refers to the signal ratio). A digest of the protocol: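 ER-beta-UAS-bla HEK293T cells in 2% charcoal-stripped FBS medium treated with compound plus 1nM final 17-beta-estradiol for 16 hr at 37C. Beta-lactamase reporter read by FRET substrate fluorescence after 2 hours at room temperature.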

A short description of test [12]: qHTS assay to identify small molecule agonists of the androgen receptor (AR) signaling pathway in the presence of an antagonist - cell viability counter screen (AID 1259379).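 Note: MDA-kb2 human breast cancer cells carrying an MMTV luciferase reporter; series mostly up to about 92 µM; nearly all actives have a fitted effect of over 25% in size.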 The method, boiled down:
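Cytotoxicity is assessed by CellTiter-Fluor in MDA-kb2 cells carrying an MMTV-driven luciferase reporter. Cells receive 3.0uM nilutamide plus compounds at 15 concentrations and incubate 16 hr at 37C without CO2 before fluorescence reading.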

The nature of test [13]: qHTS assay to identify small molecule agonists of the estrogen receptor beta (ER-beta) signaling pathway - cell viability counter screen (AID 1259380). Note: nearly all actives have a fitted effect of over 30% in size. A digest of the protocol: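 Cytotoxicity is measured in parallel with the reporter screen: after 16 hr compound exposure at 37C and a 2 hr LiveBLAzer step, CellTiter-Glo is added to the same ER-beta-UAS-bla HEK293T wells and luminescence read after 30 min.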

Test [14] in a line: qHTS assay to identify small molecule antagonists of the estrogen receptor beta (ER-beta) signaling pathway - cell viability counter screen (AID 1259382). Note: series mostly up to about 92 µM; nearly all actives have a fitted effect of over 55% in size. The method, boiled down: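 Cytotoxicity counter screen multiplexed with the beta-lactamase antagonist assay: GripTite HEK293T ER-beta-bla cells were treated 16 hr with test chemicals in the presence of 1nM 17-beta-estradiol, and viability was measured by CellTiter-Glo.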

For test [15], the target named is Estrogen receptor (Homo sapiens) (UniProt P03372). As to the kind of experiment: qHTS assay to identify small molecule agonists of the estrogen receptor alpha (ER-alpha) signaling pathway in the presence of an antagonist (AID 1259383; calls by dose curve; note: nearly all actives have a fitted effect of over 15% in size; note: potency is the fitted concentration of half-maximal effect; for activation: top concentration of the series differs between compounds). A digest of the protocol: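 Agonist-mode confirmation in the presence of the ER antagonist ICI-182,780 at 10.0nM final. Breast-derived VM7Luc4E2 reporter cells were exposed to compounds for 22hr, and ERE-driven luciferase was quantified by luminescence.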

Test [16] is described as follows: qHTS assay to identify small molecule agonists or antagonists of the thyroid stimulating hormone receptor (TSHR) signaling pathway - wild type cell line counter screen (AID 1259384; calls by dose curve). The method, boiled down:
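Wild-type Hek293 cells, 800/well, 18 h at 37C, then compound with Ro20-1724 for 30 min RT. cAMP by HTRF (cAMP-d2/anti-cAMP cryptate), 1 h RT, fluorescence read. 15 concentrations, triplicates.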

Test [17] has as its target Thyrotropin receptor (Homo sapiens) (UniProt P16473). The test can be described thus: qHTS assay to identify small molecule antagonists of the thyroid stimulating hormone receptor (TSHR) signaling pathway (AID 1259385; calls by dose curve; note: nearly all actives have a fitted effect of over 20% in size). A digest of the protocol:
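TSHR-HEK293 cells (800/well) plated 18 h, then compounds with Ro20-1724 and TSH at 1.5 ng/mL final, 30 min at room temperature. cAMP quantified by HTRF (cAMP-d2/anti-cAMP-cryptate, 1 h); 15 concentrations in triplicate.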

Test [18] is described as follows: qHTS assay to identify small molecule phospholipidosis (PLD) inducers (AID 1259344; active = well fitted curve in the direction sought with a large enough effect; an effect the other way counts as inactive or inconclusive). A digest of the protocol: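 Image-based: LipidTOX Red pit count/intensity per well and per cell; HepG2, 24 h compound at 37 C, PFA fixation, Hoechst counterstain.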

A number with no mark means an inactive call. Records with an inconclusive call do not appear. Active and inactive are the calls of the source. Unless noted, calls come from the whole dose curve; as a rule, active = well fitted curve in the direction sought with a large enough effect in the repeat runs; inconclusive = weak or mixed curves; inactive = no such curve, though single readings can be large; an effect the other way counts as inactive or inconclusive.
% is set by controls: 0 for no effect and ±100 for the full control effect.

Thyrotropin receptor (Homo sapiens), sequence (P16473 whole entry, looked up): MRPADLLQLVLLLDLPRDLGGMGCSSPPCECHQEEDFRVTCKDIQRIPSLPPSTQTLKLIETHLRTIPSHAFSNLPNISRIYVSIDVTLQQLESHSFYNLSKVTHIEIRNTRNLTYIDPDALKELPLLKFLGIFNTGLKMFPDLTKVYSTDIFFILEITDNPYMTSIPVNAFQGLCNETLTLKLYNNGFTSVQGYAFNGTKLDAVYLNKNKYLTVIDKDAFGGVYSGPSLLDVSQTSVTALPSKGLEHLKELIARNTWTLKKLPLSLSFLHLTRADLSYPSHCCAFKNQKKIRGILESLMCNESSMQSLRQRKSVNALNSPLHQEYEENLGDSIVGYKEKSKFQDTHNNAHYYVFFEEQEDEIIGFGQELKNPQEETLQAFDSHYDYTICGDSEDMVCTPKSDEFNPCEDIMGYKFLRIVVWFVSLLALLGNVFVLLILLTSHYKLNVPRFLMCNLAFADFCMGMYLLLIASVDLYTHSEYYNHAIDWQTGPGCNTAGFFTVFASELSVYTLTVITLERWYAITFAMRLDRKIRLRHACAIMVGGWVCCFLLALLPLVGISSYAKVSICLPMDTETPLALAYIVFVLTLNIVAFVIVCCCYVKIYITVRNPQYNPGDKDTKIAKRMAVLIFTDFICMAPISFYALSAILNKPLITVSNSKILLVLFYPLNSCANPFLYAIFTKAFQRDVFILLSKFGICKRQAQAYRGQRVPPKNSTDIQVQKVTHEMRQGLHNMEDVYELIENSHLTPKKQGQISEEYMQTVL
Estrogen receptor beta (Homo sapiens), sequence (Q92731 whole entry, looked up): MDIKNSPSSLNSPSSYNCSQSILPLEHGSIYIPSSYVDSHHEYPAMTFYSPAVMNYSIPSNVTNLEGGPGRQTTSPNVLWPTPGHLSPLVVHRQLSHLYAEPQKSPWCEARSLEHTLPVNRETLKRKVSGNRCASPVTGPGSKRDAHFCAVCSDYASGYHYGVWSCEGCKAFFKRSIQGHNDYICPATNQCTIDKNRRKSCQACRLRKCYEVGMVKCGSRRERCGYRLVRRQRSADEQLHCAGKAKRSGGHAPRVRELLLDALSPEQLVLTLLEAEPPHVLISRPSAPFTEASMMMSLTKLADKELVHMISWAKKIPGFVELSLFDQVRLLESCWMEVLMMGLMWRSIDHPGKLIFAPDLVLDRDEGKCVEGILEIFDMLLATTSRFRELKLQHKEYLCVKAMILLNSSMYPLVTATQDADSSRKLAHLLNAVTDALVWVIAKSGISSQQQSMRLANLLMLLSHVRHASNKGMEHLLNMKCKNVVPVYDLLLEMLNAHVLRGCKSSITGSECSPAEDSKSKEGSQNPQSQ
Estrogen receptor (Homo sapiens), sequence (P03372 whole entry, looked up): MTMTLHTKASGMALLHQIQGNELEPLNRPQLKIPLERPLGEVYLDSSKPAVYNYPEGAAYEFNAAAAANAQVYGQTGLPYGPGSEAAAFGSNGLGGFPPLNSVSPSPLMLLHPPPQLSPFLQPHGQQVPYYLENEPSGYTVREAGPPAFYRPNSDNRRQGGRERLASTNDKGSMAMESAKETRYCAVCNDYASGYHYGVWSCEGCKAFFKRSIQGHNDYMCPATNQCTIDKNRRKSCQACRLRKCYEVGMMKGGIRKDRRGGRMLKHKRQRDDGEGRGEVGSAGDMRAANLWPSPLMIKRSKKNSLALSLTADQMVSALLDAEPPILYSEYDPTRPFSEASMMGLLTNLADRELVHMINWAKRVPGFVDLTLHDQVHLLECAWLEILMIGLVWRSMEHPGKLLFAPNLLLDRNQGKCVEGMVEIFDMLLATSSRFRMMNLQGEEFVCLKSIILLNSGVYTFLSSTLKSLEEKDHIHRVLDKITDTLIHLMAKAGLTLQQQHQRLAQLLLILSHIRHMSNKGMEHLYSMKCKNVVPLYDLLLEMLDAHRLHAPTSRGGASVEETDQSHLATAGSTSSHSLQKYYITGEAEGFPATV

As for `O=C1OC(=O)C2CC=CCC12` (stereo not drawn), the Potency result in [1], in test [2], in test [3], in [4], in [6] and in [7] was “inactive” throughout. Further, the Potency entry in test [8], in test [9], in test [10], in [11], in test [12] and in test [13] was “inactive” in each case. In addition, the Potency entry in [14], in [15] and in test [17] was “inactive” each time. Further, the compound was called inactive in test [5] and in test [16].

As for `Nc1ccc(C(=O)Oc2ccccc2)c(O)c1`, the Potency entry in test [1], in test [2], in test [3], in test [18], in test [6] and in [7] was “inactive” throughout. In addition, the Potency entry in test [8], in test [9], in [12], in test [13], in [14] and in test [15] was “inactive” in each case. Besides, the Potency entry in test [17] is “inactive”. In addition, the compound was classed as inactive in test [5] and in test [16].

For the compound `CC(C)=CCC[C@H](C)CCO`, the Potency result in test [1], in test [2], in [3], in test [4], in test [6] and in test [7] was “inactive” throughout. Further, the Potency result in test [8], in test [9], in [10], in [11], in [12] and in test [13] was “inactive” each time. In addition, the Potency entry in [14], in test [15] and in test [17] was “inactive” each time. Also, the outcome in test [5] and in test [16] was inactive.

As to `C=CC(=O)NC(C)(C)C`, the Potency result in test [1], in test [2], in test [3], in test [4], in test [6] and in test [7] was “inactive” each time. The Potency entry in test [8], in test [9], in test [12], in test [13], in test [14] and in [15] was “inactive” in each case. Besides, in [17], the Potency result is “inactive”. Besides, the compound was classed as inactive in test [5] and in [16].

In the case of `C/C(=C\C(C)CC(C)CC(C)C)C1CC(=O)OC1=O` (stereo not drawn), the Potency result in [1], in test [2], in test [3], in [4], in test [6] and in test [7] was “inactive” each time. Further, the Potency result in test [8], in test [9], in test [10], in test [12], in test [14] and in test [15] was “inactive” each time. The Potency result in test [17] is “inactive”. Further, the outcome in test [5] and in test [16] was inactive.

As to `c1ccc(-c2ccc(-c3ccccc3)cc2)cc1`, the activity change, negative = cytotoxicity was 0.519% [at 19 µM] in [1]; 0.606% [at 19 µM] in test [5]; -0.211% [at 19 µM] in test [12]; 0.175% [at 19 µM] in test [13]; -1.89% [at 19 µM] in test [14]. The viability change, negative = cytotoxic is 1.4% [at 19 µM] in test [2], 0.865% [at 19 µM] in test [6] and -1.08% [at 19 µM] in [7]. Moreover, the activity change, negative = inhibition in test [3] was 56.5% [at 19 µM]; in test [9], 32.6% [at 19 µM]. Also, the Potency in test [4] is 4.45 µM (active); in test [15], 0.629 µM (active). The activity change in test [8] is 4.66% [at 18.9 µM, hits give high values].

As to `CC(C)=CCC/C(C)=C/C=N/O`, the Potency result in test [1], in test [2], in [3], in [4], in [6] and in test [7] was “inactive” throughout. The Potency entry in test [8], in test [9], in [10], in test [12], in [13] and in test [15] was “inactive” in each case. In test [17], the Potency result was “inactive”. Moreover, the result in [5] and in [16] was inactive.

As to `N#CCCCC(C#N)CCC#N` (stereo not drawn), the Potency result in test [1], in test [2], in test [3], in test [4], in test [6] and in test [7] was “inactive” in each case. Further, the Potency entry in test [8], in test [9], in [12], in test [13], in test [14] and in [15] was “inactive” in each case. Also, in test [17], the Potency result was “inactive”. Besides, the outcome in test [5] and in [16] was inactive.

As for `O=c1c2ccccc2oc2ccccc12`, the Potency result in test [1], in test [2], in test [3], in [6], in [7] and in test [8] was “inactive” throughout. Further, the Potency result in test [9], in [11], in test [12], in test [13], in test [14] and in test [15] was “inactive” throughout. Besides, the Potency result in [17] is “inactive”. For the same compound, the Potency in [4] is 17.2 µM (active). Besides, the outcome in test [5] and in test [16] was inactive.
